Tgondii IFNg: blocks Toxoplasma gondii growth in the presence of IFN-gamma; Toxoplasma gondii growth in IFN-gamma-treated host cells; stronger effect = lower value; activity change, negative = inhibition, % (no concentration beside the values); 69,000 compounds, 3.8% hits; in the data active = activity change below about -70%, passing the limit was not always enough;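 also: host cells are HeLa cells infected with Toxoplasma gondii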
Hits are given with their value; – = inactive; ! = not active in a repeat. The entries come from a sample that favours hits as a whole.

SMILES	Tgondii IFNg
CC(C)NC(=O)CN1C(=O)CCc2cc(S(=O)(=O)N3CCCCC3C)ccc21 (stereo not drawn)	–
CS(=O)(=O)N1CCc2sc(C(=O)Nc3ccc(Cl)cc3)cc21	–
Cc1nn(CC(=O)NCCSCc2ccco2)c(C)c1Br	–
N[C@H]1CN[C@H](C(=O)N2CCN(C3CCCCC3)C(=O)C2)C1	–
c1ccc(-c2nnc(-c3ccccn3)nc2-c2ccccc2)cc1	-103
O=S(=O)(Nc1ccc(Oc2ncnc3cc(Cl)ccc23)nc1)c1cccs1	–
COCCN1C(=O)CCc2cc(NS(=O)(=O)c3ccc(Cl)s3)ccc21	–
C=C(C)COc1cccc(CN2CCNC(=O)C2)c1	–
COc1ccc(NC(=O)c2nnn(Cc3nc(-c4ccc(Cl)cc4)oc3C)c2C)cc1OC	–
O=c1[nH]nc(CCn2ccnc2-c2ccncc2)[nH]1	–
Cc1oc(-c2cccc(Cl)c2)nc1CN(C)S(=O)(=O)c1ccc(F)cc1	–
O=C(Oc1cccccc1=O)c1ccccc1	–
CCN1c2cc(C)ccc2-n2cccc2C12CCN(C(=O)Nc1cccc(Br)c1)CC2	-84
Cc1ccc(CN2C[C@@H]3c4nc(N5CCCC(C)C5)ncc4CS(=O)(=O)[C@H]3C2)cc1 (stereo partly drawn)	–
CO[C@H]1CN(C)C(=O)c2cc(NS(=O)(=O)c3cccc(Cl)c3)ccc2OC[C@H](C)NC[C@H]1C	-86
COc1ccc(C(O)c2nccc3cc(OC)c(OC)cc23)cc1OC (stereo not drawn)	–
Cc1oc(C2CCN(C(=O)NCc3ccccc3)CC2)nc1C(=O)N1CCOCC1	–
C[C@]12OC(C[C@]1(O)CO)n1c3ccccc3c3c4c(c5c6ccccc6n2c5c31)CNC4=O	-82.1
Cn1nnc2cc(C(=O)N3[C@@H]4CC[C@H]3CNC(=O)C4)ccc21	–
CCCc1nc(C(=O)NCc2cccnc2N2CCN(C)CC2)cs1	–
COc1cc(C2N3CCCN2CC3)ccc1OCc1ccccc1 (stereo not drawn)	–
COCCCNC(=O)c1ccccc1C(=O)Nc1cc(C(F)(F)F)cc(C(F)(F)F)c1	–
COc1ccccc1CNC(=O)CNC(C)c1nncn1C (stereo not drawn)	–
Cc1ccc(S(=O)(=O)N(C)C[C@H]2OCCCC[C@H](C)Oc3ccc(NC(=O)c4ccncc4)cc3C(=O)N([C@H](C)CO)C[C@@H]2C)cc1	–
CCCCc1nnc(NC(=O)C2CC(=O)N(CCc3c[nH]c4ccc(C)cc34)C2)s1 (stereo not drawn)	–
SMILES	Tgondii IFNg
CN1C(=O)c2cc(NC(=O)Cc3cccs3)ccc2OC[C@@H]2O[C@H](CC(=O)NCc3ccc(-c4ccccc4)cc3)CC[C@H]21	–
CC(c1ccncn1)N(C)C(=O)c1cn(-c2ccccc2)nn1 (stereo not drawn)	–
Cc1cc(C)n(CC(O)Cn2c3ccc(Cl)cc3c3cc(Cl)ccc32)n1 (stereo not drawn)	–
COc1ccc(-c2ccc(-n3cnnc3)nc2C)cn1	-88.3
O=C1N[C@@H](Cc2ccccc2)COCc2cn(nn2)CC[C@H]1Cc1cccc(F)c1	–
Cc1oc(-c2ccc(NC(=O)c3cccc(F)c3)cc2)nc1Cn1cccn1	-86.6
CC(C)c1nccn1CC(=O)N1CCOC(c2nc(-c3cccc(C(F)(F)F)c3)no2)C1 (stereo not drawn)	–
CCc1ccc(NC(=S)Nc2ccc(Cl)cc2C(=O)c2ccccc2)cc1	-95.9
Cc1nc(-c2ccc(F)cc2)sc1CCNC(=O)c1ccccc1F	–
CC(C)COC1CC2(CCN(S(=O)(=O)c3cn(C)cn3)CC2)C1	–
CC(=O)NC(C(=O)O)C(C)(C)S[NH2+][O-] (stereo not drawn)	–
CCCCNC(=O)Nc1cccc(-c2nnco2)c1	–
COc1cc(CNCc2ccc(OC)c(OC)c2OC)cc(OC)c1	–
O=C(CN1C(=O)CCc2cc(S(=O)(=O)N3CCOCC3)ccc21)Nc1ccc(F)cc1	–
Cc1c(C(=O)N2CCc3c(ncnc3N(C)C)C2)cnc2cc(=O)[nH]n12	–
Cc1nc(-c2cccc(F)c2)sc1CCNS(=O)(=O)c1cccc(Cl)c1	–
C=C1SC(=Nc2ccccc2Cl)N(C(=O)c2sc3ccccc3c2Cl)C1(C)C	–
O=[N+]([O-])c1cc(/C=N/n2cnnc2)ccc1N1CCCC1	-90
COc1ccc(C(=O)Nc2ccc3nc(C)c(C)nc3c2)cc1OCc1ccccn1	–
Cc1cc(Cn2cnc(-c3ccccc3)c2-c2cccn2-c2ncccn2)n[nH]1	–
Cc1ccc(-c2csc(NC(=O)c3ccccc3)n2)c(C)c1	–
Cc1ccc(CN2C[C@H]3[C@H](C(=O)N4CCOCC4)CCS(=O)(=O)[C@H]3C2)cc1	–
COc1ccc(C(=O)NCCc2sc(-c3cccc(F)c3)nc2C)c(OC)c1	–
Cc1cc(C)nc(Nc2n[nH]c(COc3ccc4ccccc4c3)n2)n1	–
O=C1OC(=O)C2C1[C@@H]1CC[C@H]2O1 (stereo partly drawn)	-77
SMILES	Tgondii IFNg
Nc1ncnc2c1ncn2CCOCP(=O)(O)O	–
CN(C)c1ccc(NC(=O)Cn2nc3c(cc2=O)CCc2nc(N4CCCC4)ncc2-3)cc1	–
FC(F)(F)c1cc(-c2ccc(-c3ccn[nH]3)o2)cc(C(F)(F)F)c1	-105.7
CN(C)c1nc(N)c(C(=O)Nc2cccnc2)nc1Cl	–
C=CCn1c(N=Nc2c(O)[nH]c3ccc(Br)cc23)nc2c1c(=O)[nH]c(=O)n2C	–
O=C(CN1C(=O)c2ccccc2C1=O)N1CC=C(c2ccccc2)CC1	–
O=C(NCC1(O)CCCNCC1)c1cc2ccccc2[nH]c1=O (stereo not drawn)	–
Cc1oc(C2CCN(C(=O)Nc3cccc(F)c3C)CC2)nc1C(=O)N1CCCC1	-81
Fc1cccc(CSc2nc(NC3CCCCC3)c3ccccc3n2)c1	-76
COc1ccccc1C(O)c1nccn1C (stereo not drawn)	–
C=CCOC1CC2CC1N(C(=O)c1cnoc1C)C2 (stereo not drawn)	–
OCCNc1ncnc2ccc(-c3cccc4[nH]ccc34)cc12	–
O=C(Nc1ccccc1Br)N1CCC2(CC1)Nc1ccccc1-n1cccc12	–
Cc1ccc2[nH]c3c(c2c1)CCOc1ccccc1-3	–
Cc1ccccc1-n1cc(-c2ccnc(NC3CCNCC3)n2)cn1	–
O=C(Nc1ccccc1-c1ccccc1)c1ccc2c(c1)[nH]c(=O)n2C1CCCC1	-92
O=C1NCCN(Cc2ccccc2)C12CCN(S(=O)(=O)c1ccc(F)cc1)CC2	–
CC(C)C(NC(=O)C1(c2ccccc2)CC1)c1nnc2n1CCNCC2 (stereo not drawn)	–
COc1cccc(-c2nc(Cn3ccn4nc(-c5cccs5)cc4c3=O)c(C)o2)c1OC	-96.9
O=C(c1c(F)cccc1Cl)N1CCN(S(=O)(=O)c2cc3c4c(c2)CCN4C(=O)CC3)CC1	–
CS(=O)(=O)c1cnc(N2CCCCC2)nc1C1CCN(C(=O)Cc2ccsc2)CC1	–
COc1cccc(NC(=O)Nc2ccc3c(c2)C(=O)N(C)C[C@@H](OC)[C@H](C)CN[C@@H](C)CO3)c1	–
CCc1nc(C)c(C(=O)N(C)Cc2ccc3nsnc3c2)o1	–
CCN1CCN(C2CCN(C(=O)CCc3nc(-c4cccs4)no3)CC2)CC1	–
Cc1ccc(CNC(=O)c2ccc3c(c2)C(c2ncn[nH]2)CN3C(=O)c2ccccc2)o1 (stereo not drawn)	–
CCc1nc(Nc2ccc3c(c2)OCO3)c2nnn(Cc3ccccc3Cl)c2n1	-99
